The values below come from PubChem BioAssay (Tox21).

Several values for one entry are separate records, joined by “and”; a condition that tells them apart may be missing. Identical values can stand only once. Unmarked numbers belong to inactive results. Records with an inconclusive call do not appear. Activity calls are given as the source filed them. Unless noted, calls come from the whole dose curve; as a rule, active = well fitted curve in the direction sought with a large enough effect in the repeat runs; inconclusive = weak or mixed curves; inactive = no such curve, though single readings can be large; an effect the other way counts as inactive or inconclusive.

The nature of experiment [1]: qHTS assay to test for compound auto fluorescence at 535 nm (green) in HEK293 cells (AID 720680). On the technique in general: In qHTS, concentration-response curves come from the screen itself.
The nature of experiment [2]: qHTS assay to test for compound auto fluorescence at 460 nm (blue) in HEK293 cell free culture (AID 720681). The method in brief: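 Test compounds were pinned into cell-free culture medium (DMEM with 10% FBS) and fluorescence was read directly at Ex/Em 405/460 nm. Signals were expressed as fluorescence equivalents of triamterene, with DMSO vehicle as control.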
A short description of experiment [3]: qHTS assay to test for compound auto fluorescence at 535 nm (green) in HEK293 cell free culture (AID 720682). The method, boiled down: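 Each library compound, or DMSO control, is added by pintool to medium alone, comprising DMEM and 10% FBS. Emission at 535 nm following 485 nm excitation is quantified against fluorescein.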
The nature of experiment [4]: qHTS assay to test for compound auto fluorescence at 590 nm (red) in HEK293 cell free culture (AID 720683). The method, boiled down: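 Tox21 10K library compounds were pinned into cell-free DMEM with 10% FBS and fluorescence was read at excitation 540 nm. Activity is expressed as Rose Bengal sodium equivalency.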
A short description of experiment [5]: qHTS assay to test for compound auto fluorescence at 590 nm (red) in HepG2 cell free culture (AID 720684). The method in brief: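 Readout: intrinsic compound fluorescence at 590 nm emission after 540 nm excitation, scaled to Rose Bengal sodium. Matrix was cell-free MEM with 10% FBS; DMSO vehicle wells served as control.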
Experiment [6] in a line: qHTS assay to test for compound auto fluorescence at 460 nm (blue) in HepG2 cell free culture (AID 720685). The method, boiled down:
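Cell-free plates of MEM plus 10% FBS received 23 nL compound or DMSO vehicle; blue-channel (405/460 nm) intensity scored against triamterene as reference fluorophore.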

The nature of experiment [7]: qHTS assay to test for compound auto fluorescence at 535 nm (green) in HepG2 cell free culture (AID 720686).
Experiment [8] is described as follows: qHTS assay to test for compound auto fluorescence at 460 nm (blue) in HepG2 cells (AID 720687). The method, boiled down: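 Cells (2,000/well in MEM with 10% FBS) attached overnight at 37 C, then were exposed to compound or DMSO for 1 hr at 37 C, 5% CO2. Fluorescence read at Ex/Em 405/460 nm, expressed as triamterene-equivalent signal.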
Experiment [9] addresses Glucocorticoid receptor (Homo sapiens) (UniProt P04150). Nature of the experiment: qHTS assay to identify small molecule agonists of the glucocorticoid receptor (GR) signaling pathway (AID 720691; active = well fitted activation curve with a large enough effect in the signal ratio in the repeat runs, not every such curve was filed as active; the % refers to the signal ratio). The conditions noted are these: GR-bla HeLa, beta-lactamase reporter ratio, 18 h; activation: at 62.4 µM (top of the series). The method, boiled down:
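Compounds in DMSO, alongside positive controls, were added to GR-bla HeLa reporter cells and incubated 18 h at 37 C; GRE-driven beta-lactamase was detected by fluorescence after 2 h with FRET substrate at room temperature.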

The target is the same in experiment [10]. Nature of the experiment: qHTS assay to identify small molecule antagonists of the glucocorticoid receptor (GR) signaling pathway (AID 720692; active = well fitted inhibition curve with a large enough effect in the signal ratio in the repeat runs, not every such curve was filed as active; the % refers to the signal ratio). The method in brief:
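In a 1536-well cell format, compounds were added 4 h after seeding GR-bla HeLa cells, together with dexamethasone at 5 nM final; reporter activity was measured by FRET-substrate fluorescence following 18 h at 37 C.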

A short description of experiment [11]: qHTS assay to identify small molecule antagonists of the glucocorticoid receptor (GR) signaling pathway - cell viability counter screen (AID 720693). Note: nearly all actives have a fitted effect of over 55% in size.
A short description of experiment [12]: qHTS assay for identifying genotoxic compounds that show differential cytotoxicity against isogenic chicken DT40 cell lines with known DNA damage response pathways - wild type cell line (AID 743012). Note: nearly all actives have a fitted effect of over 60% in size. Note: potency is the fitted concentration of half-maximal effect. The method, boiled down:
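Viability of DNA repair-proficient chicken DT40 cells was assessed by CellTiter-Glo luminescence following 40 h compound exposure at 37 C/5% CO2.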

Experiment [13] can be described thus: qHTS assay for identifying genotoxic compounds that show differential cytotoxicity against isogenic chicken DT40 cell lines with known DNA damage response pathways - Rev3 mutant cell line (AID 743014). Note: nearly all actives have a fitted effect of over 55% in size. Note: potency is the fitted concentration of half-maximal effect.
The nature of experiment [14]: qHTS assay for identifying genotoxic compounds that show differential cytotoxicity against isogenic chicken DT40 cell lines with known DNA damage response pathways - Rad54/Ku70 mutant cell line (AID 743015). Note: nearly all actives have a fitted effect of over 60% in size. Note: potency is the fitted concentration of half-maximal effect.
Experiment [15] can be described thus: qHTS assay to identify small molecule antagonists of the androgen receptor (AR) signaling pathway - cell viability counter screen (AID 743033; note: nearly all actives have a fitted effect of over 45% in size).
For experiment [16], the target named is Androgen receptor (Homo sapiens) (UniProt P10275). Nature of the experiment: qHTS assay to identify small molecule antagonists of the androgen receptor (AR) signaling pathway (AID 743035; active = well fitted inhibition curve with a large enough effect in the signal ratio in the repeat runs, not every such curve was filed as active; the % refers to the signal ratio). The method in brief: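 Reporter HEK293 cells were exposed to compounds and R1881 overnight (16 h, 37C); beta-lactamase activity was then quantified by FRET fluorescence.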

Experiment [17] has the same target. As to the kind of experiment: qHTS assay to identify small molecule agonists of the androgen receptor (AR) signaling pathway using the MDA cell line (AID 743040; note: nearly all actives have a fitted effect of over 20% in size). The method, boiled down:
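Agonist activity is measured as luciferase luminescence in human MDA-kb2 cells whose MMTV reporter responds to both AR and GR. Compounds in DMSO incubate 16 h at 37C, 0% CO2, and ONE-Glo is read after 30 min.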

A short description of experiment [18]: qHTS assay to identify small molecule antagonists of the androgen receptor (AR) signaling pathway using the MDA cell line - cell viability counter screen (AID 743041; note: nearly all actives have a fitted effect of over 45% in size). The method, boiled down: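 qHTS viability read-out; MDA-kb2 AR-luc; R1881-stimulated; 16 h exposure at 37C, 0% CO2; CellTiter-Fluor, 30 min; fluorescence intensity.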
Experiment [19] concerns the target Androgen receptor (Homo sapiens) (UniProt P10275). Nature of the experiment: qHTS assay to identify small molecule antagonists of the androgen receptor (AR) signaling pathway using the MDA cell line (AID 743042; note: nearly all actives have a fitted effect of over 55% in size). The method in brief:
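MDA-kb2 cells (human breast carcinoma, stably carrying an MMTV-luciferase reporter responsive to AR and GR) were plated at 3,000 cells/well and preincubated 5 hr at 37C, then given compound plus R1881 agonist for 16 h. ONE-Glo luminescence was read.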

Experiment [20] shares this target. Nature of the experiment: qHTS assay to identify small molecule agonists of the androgen receptor (AR) signaling pathway (AID 743036; active = well fitted activation curve with a large enough effect in the signal ratio in the repeat runs, with a control signal flat, not every such curve was filed as active; the % refers to the signal ratio). The method, boiled down:
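Following a 4 h settling period, AR-UAS-bla HEK293 cells were dosed with compounds for 16 h at 37C. A 2 h room-temperature incubation with LiveBLAzer B/G FRET substrate preceded the fluorescence measurement.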

Sequence of Glucocorticoid receptor (Homo sapiens) (P04150 whole entry, looked up): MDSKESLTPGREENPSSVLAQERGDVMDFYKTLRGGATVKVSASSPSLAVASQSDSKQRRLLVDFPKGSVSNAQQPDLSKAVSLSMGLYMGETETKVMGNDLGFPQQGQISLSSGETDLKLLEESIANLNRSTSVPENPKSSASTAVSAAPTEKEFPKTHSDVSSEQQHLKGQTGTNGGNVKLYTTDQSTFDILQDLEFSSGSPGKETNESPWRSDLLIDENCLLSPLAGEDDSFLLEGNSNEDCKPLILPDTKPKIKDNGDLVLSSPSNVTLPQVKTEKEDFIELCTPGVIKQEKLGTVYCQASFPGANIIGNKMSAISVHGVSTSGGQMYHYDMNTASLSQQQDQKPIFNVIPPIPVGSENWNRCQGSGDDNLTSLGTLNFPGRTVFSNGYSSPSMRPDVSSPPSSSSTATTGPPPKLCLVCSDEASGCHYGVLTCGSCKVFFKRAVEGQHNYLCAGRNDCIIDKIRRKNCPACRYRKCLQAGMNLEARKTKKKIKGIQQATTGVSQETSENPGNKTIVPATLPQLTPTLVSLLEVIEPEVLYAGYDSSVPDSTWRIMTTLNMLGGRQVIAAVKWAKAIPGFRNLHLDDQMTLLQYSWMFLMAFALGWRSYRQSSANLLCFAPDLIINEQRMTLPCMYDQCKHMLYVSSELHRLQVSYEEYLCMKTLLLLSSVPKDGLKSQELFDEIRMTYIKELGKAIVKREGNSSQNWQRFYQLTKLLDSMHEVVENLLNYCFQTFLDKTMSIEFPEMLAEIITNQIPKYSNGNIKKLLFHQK
Sequence of Androgen receptor (Homo sapiens) (P10275 whole entry, looked up): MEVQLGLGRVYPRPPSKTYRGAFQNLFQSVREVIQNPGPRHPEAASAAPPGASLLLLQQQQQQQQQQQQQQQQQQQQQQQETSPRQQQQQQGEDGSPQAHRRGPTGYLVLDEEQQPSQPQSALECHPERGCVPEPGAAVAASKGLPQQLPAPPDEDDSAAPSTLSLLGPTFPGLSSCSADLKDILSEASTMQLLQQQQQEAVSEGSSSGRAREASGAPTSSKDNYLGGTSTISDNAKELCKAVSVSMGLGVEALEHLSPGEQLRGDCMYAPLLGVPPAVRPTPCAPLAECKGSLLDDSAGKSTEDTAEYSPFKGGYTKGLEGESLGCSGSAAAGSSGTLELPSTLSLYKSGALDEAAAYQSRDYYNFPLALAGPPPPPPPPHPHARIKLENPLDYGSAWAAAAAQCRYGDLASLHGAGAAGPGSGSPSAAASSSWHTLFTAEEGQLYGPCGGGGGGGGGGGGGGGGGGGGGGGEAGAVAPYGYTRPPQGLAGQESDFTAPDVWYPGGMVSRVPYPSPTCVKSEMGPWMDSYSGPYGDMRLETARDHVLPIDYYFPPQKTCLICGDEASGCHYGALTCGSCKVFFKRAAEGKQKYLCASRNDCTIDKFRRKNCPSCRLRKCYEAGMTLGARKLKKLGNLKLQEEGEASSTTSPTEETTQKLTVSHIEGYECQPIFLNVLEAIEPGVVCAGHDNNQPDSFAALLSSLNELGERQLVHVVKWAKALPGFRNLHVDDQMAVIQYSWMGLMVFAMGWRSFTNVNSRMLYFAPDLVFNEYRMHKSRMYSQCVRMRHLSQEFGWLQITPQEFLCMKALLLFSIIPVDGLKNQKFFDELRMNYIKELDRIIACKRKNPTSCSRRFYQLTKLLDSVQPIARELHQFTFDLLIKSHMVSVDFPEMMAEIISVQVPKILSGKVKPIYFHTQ

For `CO/N=C(\C(=O)N[C@@H]1C(=O)N2C(C(=O)O)=C(C[N+]3(C)CCCC3)CS[C@H]12)c1csc(N)n1`, the molecule was classed as inactive in experiment [1], in [3], in [4] and in experiment [5]. In addition, the Potency entry in experiment [2], in experiment [6], in experiment [7], in [8], in experiment [9] and in experiment [10] was “inactive” in each case. The Potency result in [11], in [12], in [13], in experiment [14], in [15] and in experiment [16] was “inactive” in each case. Besides, the Potency entry in experiment [17], in experiment [18] and in [19] was “inactive” throughout.
On to `C/C(=C\C(=O)OCCCCCCCCC(=O)O)C[C@@H]1OC[C@H](C[C@@H]2O[C@H]2[C@@H](C)[C@H](C)O)[C@@H](O)[C@H]1O`, for which the result in [1], in experiment [3], in experiment [4] and in [5] was inactive. The Potency entry in [2], in experiment [6], in [7], in experiment [8], in experiment [9] and in [10] was “inactive” in each case. The Potency result in experiment [11], in experiment [15] and in experiment [18] was “inactive” each time. Further, the figures for the Potency in experiment [12], in experiment [13] and in experiment [14] were 1500 nM (active), 1500 nM (active) and 2.37 µM (active), respectively.
In the case of `NS(=O)(=O)c1cc(Cl)c(Cl)c(S(N)(=O)=O)c1`, the call in experiment [1], in [3], in [4] and in [5] was inactive. Also, the Potency result in [2], in experiment [6], in [7], in experiment [8], in experiment [9] and in [10] was “inactive” in each case. Also, the Potency result in [11], in [12], in [14] and in experiment [18] was “inactive” each time.
In the case of `CCCCCCCCCCCCCCCC(=O)OC[C@H](COP(=O)([O-])OCC[N+](C)(C)C)OC(=O)CCCCCCCCCCCCCCC`, the call in experiment [1], in experiment [3], in [4] and in experiment [5] was inactive. Further, the Potency entry in experiment [2], in experiment [6], in experiment [7], in [8], in experiment [9] and in [10] was “inactive” each time. In addition, the Potency entry in [11], in experiment [12], in [13], in [14], in experiment [15] and in experiment [16] was “inactive” each time. Also, the Potency result in [20], in experiment [17], in experiment [18] and in [19] was “inactive” in each case.
As to `Nc1nc(NC2CC2)c2ncn([C@@H]3C=C[C@@H](CO)C3)c2n1`, the molecule was called inactive in experiment [1], in experiment [3], in experiment [4] and in experiment [5]. For the same molecule, the Potency entry in experiment [2], in experiment [6], in experiment [7], in experiment [8], in experiment [9] and in experiment [10] was “inactive” throughout. Moreover, the Potency entry in experiment [11], in experiment [12], in experiment [14], in experiment [15] and in experiment [18] was “inactive” each time.
Take `CC(C)c1ncc([N+](=O)[O-])n1C`: the result in [1], in [3], in experiment [4] and in experiment [5] was inactive. For the same molecule, the Potency result in [2], in [6], in experiment [7], in experiment [8], in [9] and in experiment [10] was “inactive” each time. Further, the Potency result in experiment [11], in experiment [12], in experiment [13], in experiment [14], in experiment [16] and in experiment [17] was “inactive” throughout. Moreover, the Potency entry in experiment [18] and in [19] was “inactive” in each case.
`Cc1cc(-c2ccc(N=Nc3ccc4c(S(=O)(=O)O)cc(S(=O)(=O)O)c(N)c4c3O)c(C)c2)ccc1N=Nc1ccc2c(S(=O)(=O)O)cc(S(=O)(=O)O)c(N)c2c1O`: the call in experiment [1], in experiment [3], in experiment [4] and in experiment [5] was inactive. Besides, the Potency entry in [2], in experiment [6], in experiment [7], in experiment [8], in experiment [9] and in experiment [10] was “inactive” throughout. The Potency entry in [11] and in [15] was “inactive” throughout. The Potency in experiment [12] was 23700 nM (active); in [14] it was 11.9 µM (active) and 23.7 µM (active).
